Hit rate of the full screen: of about 220,000 compounds, about 16,000 (7.3%) were called active. Roughly 25% stayed inconclusive and do not appear here. Calls follow the shape of the dose curve; as a rule, active = well fitted inhibition curve with a large enough effect (not every such curve was filed as active); inconclusive = small, poorly fitted or top-dose-only effect, or another doubt; inactive = no such curve, though single readings can be large or run the other way. Only a selection was taken, and actives are over-represented in it overall.
What follows are molecules tested against Aldehyde dehydrogenase 1A1 (Homo sapiens) (UniProt P00352) (assay: qHTS Assay for Inhibitors of Aldehyde Dehydrogenase 1 (ALDH1A1)). Settings: Purified ALDH1A1, NADH fluorescence, propionaldehyde substrate; series mostly up to 75.3 µM; activity, negative = inhibition: at the top concentration.
Sequence of Aldehyde dehydrogenase 1A1 (Homo sapiens) (P00352 whole entry, looked up): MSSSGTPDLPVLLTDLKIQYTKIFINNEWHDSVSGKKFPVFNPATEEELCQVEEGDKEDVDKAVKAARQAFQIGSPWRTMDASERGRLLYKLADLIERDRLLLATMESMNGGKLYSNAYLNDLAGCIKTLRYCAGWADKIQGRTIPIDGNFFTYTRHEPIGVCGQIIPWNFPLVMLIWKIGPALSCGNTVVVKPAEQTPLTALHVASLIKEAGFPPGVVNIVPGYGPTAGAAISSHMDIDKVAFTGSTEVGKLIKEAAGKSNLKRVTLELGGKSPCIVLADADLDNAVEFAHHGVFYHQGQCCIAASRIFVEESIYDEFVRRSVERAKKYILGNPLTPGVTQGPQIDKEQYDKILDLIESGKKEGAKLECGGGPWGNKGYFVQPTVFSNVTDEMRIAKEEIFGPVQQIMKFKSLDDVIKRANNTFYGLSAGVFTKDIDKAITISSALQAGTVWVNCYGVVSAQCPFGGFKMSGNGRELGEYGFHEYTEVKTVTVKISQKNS

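For activity, negative = inhibition in this document: plate controls were no enzyme wells and a reference inhibitor.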
Potency is read from the fitted curve at half-maximal effect.

activity, negative = inhibition, inactive:
CCc1ccc(OCC(=O)OCC(=O)c2c(N)n(C)c(=O)n(C)c2=O)cc1 0.715%
Cc1[nH]c(=O)c(C(=O)/C=C/c2ccccc2)c2c1CCCC2 4.06%
COc1ccc(C(=O)NC(Cc2ccc(OC(=O)c3ccc(OC)cc3)cc2)C(=O)O)cc1 (centres undefined) -7.25%
O=C(c1cccc(C(=O)N2CCN(c3ccc(F)cc3)CC2)c1)N1CCN(c2ccc(F)cc2)CC1 2.51%
O=C(NCC(=O)N(CC1CCCO1)C(C(=O)NC1CCCCC1)c1ccccc1)c1ccco1 (centres undefined) -5.06%
CN(C)/C=C(/C(=O)c1ccccc1)S(=O)(=O)c1ccc(Cl)cc1 -1.39%
CN(C)c1ccc(-n2cccc2/C=C2/SC(=Nc3ccc(F)cc3)NC2=O)cc1 -0.0028%
COc1cc(OC)cc(-c2nnc(SCC(=O)Nc3ccc(C(=O)O)cc3)s2)c1 -8.2%
CNS(=O)(=O)c1ccc(N2CCCC2=O)c([N+](=O)[O-])c1 7.94%
COc1cccc(OC)c1CN(C)C(=O)c1cnccc1C(F)(F)F 1.98%
S=C(Nc1cccc(Br)c1)N1CCn2cccc2C1c1cccnc1 (centres undefined) -6.93%
Cc1ccccc1NS(=O)(=O)CCCCC(Cl)(Cl)Cl -3.72%
COC(=O)Cc1ccc(NC(=S)NCc2ccco2)cc1 4.15%
Cc1ccc(C(=O)NC(=S)NCc2cccnc2)cc1 -1.98%
Oc1ccc(-c2nncn2-c2ccccc2)cc1 -7.56%
C=CCOc1c(CNn2cn[nH]c2=S)cccc1OC 4.16%
O=C1N=C2SCCN2/C1=C\c1c(Cl)cccc1Cl -0.867%
COc1cc(/C=N/N=C(\N)c2nonc2N)cc(OC)c1OC -1.07%
COc1ccc(CCc2nnc(CCC(=O)NCc3cnn(-c4ccccc4C)c3)o2)cc1 -13.3%
CCOc1ccc(S(=O)(=O)NCC2CCCO2)cc1 (centres undefined) -7.57%
COc1ccc(-c2nnc3ccc(SCc4ccccc4)nn23)cc1 26.6%
O=C(Nn1cnnc1)c1ccc([N+](=O)[O-])cc1 -5.53%
Cc1ccc(Cl)c(NC(=O)CN2CCN(C=O)CC2)c1 6.92%
CC(C)OC(=O)CN1C(=O)c2ccccc2C1=O 8.21%
CCOc1ccc(N2C(=O)CC(N(CCc3ccc(OC)c(OC)c3)C(=S)Nc3ccccc3)C2=O)cc1 (centres undefined) 4.94%
CN(C)c1nnnn1-c1ccc(Cl)cc1 8.16%
C(=N/Nc1cc(N2CCOCC2)nc(N2CCOCC2)n1)/c1ccccc1 7.34%
O=C(CSc1nnc(-c2ccc([N+](=O)[O-])cc2)o1)Nc1ccccn1 7.02%
CC(C)(C)NC(=O)NC(=O)COC(=O)C1(C)CC1(Cl)Cl (centres undefined) 10.1%
CCOC(=O)c1ccc(NC(=O)CSc2ncccn2)cc1 -10.2%
O=C(CCC(=O)c1cccs1)NC1CCCCCC1 -13.8%
CCc1nnc(NS(=O)(=O)c2ccc(N=Cc3c(C)[nH]n(-c4ccc(C)cc4)c3=O)cc2)s1 -7.49%
Cc1cccc(C(=O)Nc2ccccc2N2CCN(c3ccc(F)cc3)CC2)c1 -8.56%
COC(=O)COc1ccc(C2NC(=O)NC(C)=C2C(=O)NCc2ccccc2)cc1OC (centres undefined) 19.6%
Cc1nn(CCOc2ccc(Br)cc2)c(C)c1[N+](=O)[O-] 7.31%
CSc1cccc(NC(=S)N(Cc2ccccc2)Cc2ccccn2)c1 -2.76%
Cc1cc(C)c(C(N)=O)c(Cl)n1 3.59%
Cc1ccccc1C1=N/C(=C/c2cccnc2)C(=O)O1 -2.62%
N#Cc1c(-c2ccc(Cl)cc2)c2c([nH]c1=S)CCCC2 18.4%
COc1ccc(/C=C2\SC(=S)N(CC(=O)NNC(=O)c3ccncc3)C2=O)cc1 0.464%

Potency, active:
Cc1cc(O)ccc1-c1cnc2ccccc2n1 28.2 µM
COc1ccc(C(F)(F)F)cc1N/C=C\c1nnnn1-c1ccc(C)cc1 25.1 µM
CCOC(=O)N1CCN(CC(=O)c2c(C)[nH]c3ccccc23)CC1 11.2 µM
O=S(=O)(Nc1ccc(Oc2ncccn2)c(Cl)c1)c1ccc(F)cc1 10 µM
CC1(C)C(c2cccs2)=[N+]([O-])C2(CCCCC2=O)N1O (centres undefined) 22.4 µM
CN(C)c1ccc(C=NCCc2ccc(S(N)(=O)=O)cc2)cc1 0.708 µM
Cc1cc(C)nc(NNC2=CC(=O)CC(C)(C)C2)n1 25.1 µM
CNc1ccc(SC#N)cc1 8.91 µM
Fc1ccc(Nc2nnns2)cc1 2 µM
O=C(CN1CCSCC1)N/N=C/c1ccc(F)cc1F 31.6 µM
CCOc1ccc(NCCC(=O)c2ccc3c(c2)OCO3)cc1 0.631 µM
CCOC(=O)c1sc(/N=C/C2=C(O)CC(C)(C)CC2=O)c(C(=O)OCC)c1C 11.2 µM
CCN(CC)S(=O)(=O)c1ccc(NC(=O)c2cccnc2Cl)c(NC(=O)c2cccnc2Cl)c1 7.08 µM

Potency, inactive:
COc1cc(CN(C)Cc2nc3cc(C(F)(F)F)ccc3c(=O)[nH]2)ccc1OC(F)F

Source: PubChem BioAssay AID1030 (National Center for Advancing Translational Sciences (NCATS), 2008)
